NOD2 RIPK2 PPI: NOD2-RIPK2 protein interaction inhibition | AID 624267 | 360,000 tested, 0.38% active | CHO BLA complementation NOD2-RIPK2, CCF4 ratio | inhibition, % at 4.98 µM; in the data active = inhibition above about 21%
TLR9-MyD88 inh: TLR9-MyD88 interaction inhibition; Q9NR96+Q99836; CHO BLA complementation TLR9-MyD88, CCF4 FRET ratio; inhibition, % at 4.98 µM; 340,000 tested, 0.21% active; AID 504734;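 active = inhibition above the mean over all tested compounds plus 3 SD, cut at about 21% in these data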
TLR4-MyD88 BLA: inhibitors of human TLR4-MyD88 binding; inhibition, % at 8.4 µM; O00206+Q99836; AID 861; HeLa CL3-4 TLR4/MyD88 BLA complementation, FRET ratio; 200,000 tested, 0.18% active; in the data active = inhibition above about 25%
Exocytosis inh: lytic granule exocytosis inhibition; TALL-104 LAMP-1 surface exposure, flow cytometry; cells stimulated with thapsigargin and PMA; inhibition, % at 10 µM; 360,000 tested, 0.66% active;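 active = inhibition above about 55%, limit read from the data; inconclusive = no clear call, values can overlap the other calls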
Beta2AR agonist: agonists of human beta-2 adrenergic receptor inducing internalization | Am2.2-beta2AR cells, FAP receptor internalization, flow cytometry | response, % (concentration not given with the values) | 340,000 tested, 0.43% active | AID 504454;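 active = response above a set limit, near 3 SD of response in nonfluorescent compounds, cut at about 42% in these data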
Target sequence (P07550 whole entry, looked up): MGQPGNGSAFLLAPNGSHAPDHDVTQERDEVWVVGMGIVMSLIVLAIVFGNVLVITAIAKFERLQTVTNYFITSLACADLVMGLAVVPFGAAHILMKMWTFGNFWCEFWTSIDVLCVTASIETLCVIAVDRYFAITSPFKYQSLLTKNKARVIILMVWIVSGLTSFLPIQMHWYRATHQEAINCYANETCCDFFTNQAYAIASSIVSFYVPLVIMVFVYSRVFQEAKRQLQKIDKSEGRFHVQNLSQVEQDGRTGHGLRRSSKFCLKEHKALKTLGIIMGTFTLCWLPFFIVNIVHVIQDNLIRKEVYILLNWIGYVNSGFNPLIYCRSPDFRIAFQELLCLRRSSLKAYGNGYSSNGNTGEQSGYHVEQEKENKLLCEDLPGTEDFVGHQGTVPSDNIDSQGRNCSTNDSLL
ABHD5-PLIN5 inh: blocks binding of human ABHD5 to perilipin-5 | 360,000 tested, 0.78% active | Split G. princeps luciferase complementation, luminescence, 4 h | inhibition, % at 4 µM;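 active = inhibition above the mean inhibition across every tested compound plus 3 SD, cut at about 22% in these data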
ABHD5 PLIN5 conf: ABHD5-PLIN5 interaction inhibition, confirmed | biochemical ABHD5-PLIN5 interaction, luminescence | 2,200 tested, 67% active | inhibition, % at 4 µM | shares compounds with ABHD5-PLIN5 inh; in the data active = inhibition above about 23%
HNF4 counter: HNF4 split-luciferase signal hit, counter-screen; shares compounds with ABHD5-PLIN5 inh; HNF4 dimerization, luminescence, biochemical; inhibition, % at 4 µM; 2,200 tested, 77% active; AID 651674;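 active = mean inhibition across replicate wells exceeding the computed hit threshold, cut at about 13% in these data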;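 also: light from luciferase halves that rejoin when HNF4 fusion proteins dimerize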
Each line names hits and unclear results; the compound was inactive in the other large screens (follow-up assays come after a bar, where shown). Shown are actives, neighbours in structure and some others; about 2% of the full set was active somewhere.

C=CCOC(=O)C(=O)/C=C/c1ccc2c(c1)Cc1ccccc1-2	ABHD5-PLIN5 inh 35 | ABHD5 PLIN5 conf 77 | HNF4 counter 71
O=c1[nH]c(Sc2ccc([N+](=O)[O-])cc2[N+](=O)[O-])nc2ccccc12	Exocytosis inh 90, ABHD5-PLIN5 inh 41 (no result: TLR4-MyD88 BLA) | ABHD5 PLIN5 conf 41 | HNF4 counter 33
CCCCCn1c(=O)c(C(=O)c2ccccc2)nc2ccccc21	none
Cn1cc(C(=O)N/N=C/C(Br)=C/c2ccccc2)ccc1=O	ABHD5-PLIN5 inh 27 | ABHD5 PLIN5 conf inactive | HNF4 counter 75
CN(C)CCOc1ccc(/C(=C(/CCCl)c2ccccc2)c2ccccc2)cc1	ABHD5-PLIN5 inh 45.6 (no result: TLR4-MyD88 BLA) | ABHD5 PLIN5 conf 74.7 | HNF4 counter 35.3
Cc1ccc(NC=C(S(=O)(=O)c2ccccc2)S(=O)(=O)c2ccccc2)c(C)c1	none
CCCCC(=O)NC(c1cccc([N+](=O)[O-])c1)c1ccc2cccnc2c1O (configuration not stated)	ABHD5-PLIN5 inh 33 (no result: TLR4-MyD88 BLA) | ABHD5 PLIN5 conf 29 | HNF4 counter inactive
Cc1ccc(CC2(OCCN(C)C)CCC(C(C)(C)C)CC2)cc1 (configuration not stated)	ABHD5-PLIN5 inh 26 (no result: TLR4-MyD88 BLA) | ABHD5 PLIN5 conf 30 | HNF4 counter inactive
COCCNC(=O)C1(C)CCCN(Cc2ccc3ccccc3c2Br)C1 (configuration not stated)	none (no result: TLR9-MyD88 inh, TLR4-MyD88 BLA, Beta2AR agonist)
C#CC[N+](C)(C)CCCCCCCCCCCC	ABHD5-PLIN5 inh 23 | ABHD5 PLIN5 conf inactive | HNF4 counter inactive
Clc1ccc(C2=CC(c3ccco3)n3ncnc3N2)cc1 (configuration not stated)	none
CCCCN1CC(C)(C)Oc2cccc(F)c2S1(=O)=O	none (no result: TLR4-MyD88 BLA)
Cc1ccc(/C=[N+](\[O-])c2ccccc2C)o1	ABHD5-PLIN5 inh 23.1 (no result: TLR4-MyD88 BLA) | ABHD5 PLIN5 conf inactive | HNF4 counter inactive
Cc1sc2nc3c4ccccc4c(NCc4ccco4)nn3c(=O)c2c1C	ABHD5-PLIN5 inh 32 | ABHD5 PLIN5 conf 46 | HNF4 counter 63
O=C(/C=C/c1ccccc1)c1ccc(NC2=NCCCS2)cc1	ABHD5-PLIN5 inh 61.6 | ABHD5 PLIN5 conf 72.1 | HNF4 counter 61.6
CC(C)SC1=NC(C)(C)C=C(/C=C/c2c(Cl)cccc2Cl)N1	none
CCC(CC)C(=O)N(C)c1c(C)nc2c(OCc3cccc(OC)c3)cccn12	none (no result: TLR9-MyD88 inh, TLR4-MyD88 BLA, Beta2AR agonist)
CC1=NOC(=O)/C1=C\c1ccc(-c2ccc(Br)cc2)o1	Beta2AR agonist 83, ABHD5-PLIN5 inh 38 | ABHD5 PLIN5 conf 93 | HNF4 counter 106
O=C(C(=O)N1CCN(C/C=C/c2ccccc2)CC1)c1ccccc1	none (no result: TLR9-MyD88 inh, TLR4-MyD88 BLA, Beta2AR agonist)
COc1ccc(C2=NN(C(=O)COc3ncnc4ccccc34)C(c3ccco3)C2)cc1 (configuration not stated)	none
NC(N)=N/N=C/c1ccc(OCc2ccccc2)c(OCc2ccccc2)c1	none (no result: TLR4-MyD88 BLA)
O=C(CCN1CCCC1Cc1ccccc1)c1ccc2c(c1)OCCO2 (configuration not stated)	Exocytosis inh 100.2, ABHD5-PLIN5 inh 27.9 | ABHD5 PLIN5 conf 25.5 | HNF4 counter 87.3
COc1ccc(C(C(=O)NC(C)(C)C)n2c(=O)c(-c3ccco3)nc3ccccc32)cc1 (configuration not stated)	ABHD5-PLIN5 inh 73 (no result: TLR9-MyD88 inh, TLR4-MyD88 BLA, Beta2AR agonist) | ABHD5 PLIN5 conf 63 | HNF4 counter 26
COc1ccccc1CCC(=O)NNC(=O)Cn1nc(C)cc1C	none (no result: TLR4-MyD88 BLA, Beta2AR agonist)
O=C(NCc1ccc(F)cc1)c1cc(C2CCCN(C(=O)c3ccc4ccccc4c3)C2)on1 (configuration not stated)	none (no result: TLR9-MyD88 inh, TLR4-MyD88 BLA, Beta2AR agonist)
Cn1c2nc(=O)n(-c3ccccc3)c(=O)c-2nc2c1CCCC2	none (no result: TLR4-MyD88 BLA, Beta2AR agonist)
CC1=NN(C(=O)c2ccc(Cn3nc(C)cc3C)o2)C(O)(C(F)(F)F)C1 (configuration not stated)	ABHD5-PLIN5 inh 58.3 | ABHD5 PLIN5 conf inactive | HNF4 counter inactive
Cc1ccc(-c2nn(-c3ccccc3)cc2CO)cc1	none (no result: TLR4-MyD88 BLA)
CCCN(CC1CC1)C(=S)NC(=O)c1cc(Br)ccc1Cl	ABHD5-PLIN5 inh 24 (no result: TLR4-MyD88 BLA) | ABHD5 PLIN5 conf inactive | HNF4 counter inactive
Cc1oc(-c2ccc(Cl)cc2)nc1CS(=O)CC(=O)NCCCN1CCCC(C)C1 (configuration not stated)	none (no result: TLR4-MyD88 BLA)
CC1=NOC(=O)/C1=C\c1ccc(-c2ccc(Br)cc2C(=O)O)o1	none
CCOC1=C2CN(S(=O)(=O)c3ccc(C)cc3)[C@H](c3cccc(Cl)c3)C[C@@H]2N(S(=O)(=O)c2ccccc2[N+](=O)[O-])[C@H](c2ccccc2)C1	none (no result: TLR9-MyD88 inh, TLR4-MyD88 BLA, Beta2AR agonist)
CCc1ccc(N2C=C(C(=O)OC)C(c3cccc4ccccc34)C(C#N)=C2N)cc1 (configuration not stated)	none (no result: TLR9-MyD88 inh, TLR4-MyD88 BLA, Beta2AR agonist)
COc1ccc(NC(=O)c2cc(C3CCCCN3C(=O)c3ccc(NC(C)=O)cc3)on2)c(C)c1 (configuration not stated)	none (no result: TLR9-MyD88 inh, TLR4-MyD88 BLA, Beta2AR agonist)
CCCCCCCCCC[n+]1cccc2c3ccccc3ccc21	Exocytosis inh 70.3, ABHD5-PLIN5 inh 27.4 | ABHD5 PLIN5 conf inactive | HNF4 counter inactive
COc1ccc(OC)c(CN2CCN(C(=O)c3ccc(C)c(S(=O)(=O)Nc4ccccc4OC)c3)CC2)c1	none (no result: TLR4-MyD88 BLA)
CC#CC[N+](C)(C)CCCCCCCCCCCC	ABHD5-PLIN5 inh 27 | ABHD5 PLIN5 conf inactive | HNF4 counter inactive
CN(C(=O)COC(=O)CCC1CCCCC1)c1c(N)n(Cc2ccccc2)c(=O)[nH]c1=O	none (no result: TLR4-MyD88 BLA)
CCOC(=O)C1CCCN(C(=O)c2cc(-c3ccco3)nc3ccccc23)C1 (configuration not stated)	none (no result: TLR4-MyD88 BLA)
CC1(S(=O)(=O)O)CC(=O)c2ccccc2C1=O (configuration not stated)	ABHD5-PLIN5 inh 29 (no result: TLR4-MyD88 BLA) | ABHD5 PLIN5 conf 42 | HNF4 counter 56
CCCCCNC(=O)C(c1cccc2ccccc12)n1c(=O)c(-c2ccco2)nc2ccccc21 (configuration not stated)	ABHD5-PLIN5 inh 84.2 (no result: TLR9-MyD88 inh, TLR4-MyD88 BLA, Beta2AR agonist) | ABHD5 PLIN5 conf 82.0 | HNF4 counter 35.4
c1cnc(N2CCN(c3nc4ccccc4n4cnnc34)CC2)nc1	none
O=C(O)/C=C1\NC(=O)c2ccccc21	none
Cc1cccc(C)c1NC(=O)C(c1ccnc2ccccc12)n1c(=O)c(-c2ccco2)nc2ccccc21 (configuration not stated)	ABHD5-PLIN5 inh 45 (no result: TLR9-MyD88 inh, TLR4-MyD88 BLA, Beta2AR agonist) | ABHD5 PLIN5 conf 52 | HNF4 counter 13
O=C1NC(=Nc2ccc(O)cc2)S/C1=C\C=C\c1ccco1	ABHD5-PLIN5 inh 33 (no result: TLR4-MyD88 BLA) | ABHD5 PLIN5 conf 27 | HNF4 counter 45
